Source: PubChem BioAssay (NCATS)
Results filed as inconclusive are left out. Activity calls are given as the source filed them. The call rests on the fitted dose curve; in most records, active means well fitted inhibition curve with a large enough effect; inconclusive means small, poorly fitted or top-dose-only effect; inactive means flat fitted curve, though single readings scatter.

Key:
Assay in all cases: qHTS profiling for inhibitors of Plasmodium falciparum proliferation (AID 504749); further: nearly all actives have a fitted effect of over 60% in size
Details in all cases: P. falciparum in erythrocytes, SYBR Green DNA, 72 h; series mostly up to 28.7 µM
CP191 = test system: CP191
Outline: (§1)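 Infected RBCs, 0.3% parasitemia/2.5% Hct final; cpd 72 h, 37 C, 5% CO2; lysis buffer with saponin/triton/SYBR Green I, o/n RT dark; FI 485/535; norm. to artemisinin (0.29 uM) and DMSO.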

CP192 = test system: CP192
Outline: as §1

CP194 = test system: CP194
Outline: as §1

CP201 = test system: CP201
Outline: as §1

CP203 = test system: CP203
Outline: as §1

CP211 = test system: CP211
Outline: as §1

CP215 = test system: CP215
Outline: as §1

CP217 = test system: CP217
Outline: as §1

CP238 = test system: CP238
Outline: as §1

CP247 = test system: CP247
Outline: as §1

CP250 = test system: CP250
Outline: as §1

CP252 = test system: CP252
Outline: as §1

CP256 = test system: CP256
Outline: as §1

CP262 = test system: CP262
Outline: as §1

CP265 = test system: CP265
Outline: as §1

CP266 = test system: CP266
Outline: as §1

CP268 = test system: CP268
Outline: as §1

CP269 = test system: CP269
Outline: as §1

CP237 = test system: CP237
Outline: as §1

CP260 = test system: CP260
Outline: as §1

Measured: Potency
Potency means the concentration at half of the fitted maximal effect.

Cc1ccc(Cl)c(Nc2ccccc2C(=O)O)c1Cl
not listed: CP237 | CP260
inactive: all other assays above

COc1cc2c(cc1OC)-c1cc(=Nc3c(C)cc(C)cc3C)n(C)c(=O)n1CC2
active: CP191 3.98 µM | CP192 9.53 µM | CP194 4.78 µM | CP201 4.26 µM | CP203 7.57 µM | CP215 5.36 µM | CP217 3.55 µM | CP237 3.16 µM | CP238 10 µM | CP247 5.62 µM | CP250 3.55 µM | CP252 11.2 µM | CP256 4.47 µM | CP260 3.16 µM | CP262 4.78 µM | CP265 7.94 µM | CP266 6.75 µM | CP268 1.51 µM | CP269 4.78 µM

COC(=O)[C@@H](N)Cc1ccc(O)c(O)c1
not listed: CP247 | CP250 | CP262 | CP269 | CP237
inactive: all other assays above

CCN(Cc1ccncc1)C(=O)C(CO)c1ccccc1 (stereo unspecified)
inactive: all assays above

CC(N=C(NC#N)Nc1ccncc1)C(C)(C)C (stereo unspecified)
not listed: CP262
inactive: all other assays above

C[C@]12CCC(=O)C=C1CC[C@@H]1[C@@H]2CC[C@@]2(C)[C@H]1CC[C@]2(O)C(=O)CO
not listed: CP250
inactive: all other assays above

Cc1nnc(SCC2=C(C(=O)O)N3C(=O)[C@@H](NC(=O)Cn4cnnn4)[C@H]3SC2)s1
inactive: all assays above

NCCCNCCSP(=O)(O)O
inactive: all assays above

CCN(CC)CCNC(=O)c1ccc(NC(C)=O)cc1
not listed: CP266
inactive: all other assays above

CCN1CCc2nc(N)oc2CC1
not listed: CP268
inactive: all other assays above

CCn1ccnc1CC1COc2ccccc2O1 (stereo unspecified)
not listed: CP260
inactive: all other assays above

CCCN(CCC)CCc1cccc2c1CC(=O)N2
inactive: all assays above

CC(C)NNC(=O)c1ccncc1
active: CP191 4.47 µM
not listed: CP217 | CP252 | CP256
inactive: all other assays above

CN(C)C(=O)Oc1ccc[n+](C)c1
not listed: CP247
inactive: all other assays above

NC(=Nc1ccccc1)Nc1ccccc1
not listed: CP237
inactive: all other assays above

COC(=O)[C@H]1[C@H]2C[C@@H]3c4[nH]c5cc(OC)ccc5c4CCN3C[C@H]2C[C@@H](OC(=O)c2cc(OC)c(OC)c(OC)c2)[C@@H]1OC
active: CP191 8.91 µM | CP192 13.5 µM | CP194 9.53 µM | CP201 12 µM | CP211 6.75 µM | CP215 9.53 µM | CP217 11.2 µM | CP237 11.2 µM | CP238 11.2 µM | CP247 11.2 µM | CP252 11.2 µM | CP260 11.2 µM | CP268 15.1 µM | CP269 9.53 µM

CCn1cc(C(=O)O)c(=O)c2cc3c(cc21)OCO3
not listed: CP260
inactive: all other assays above

NC(=O)N1c2ccccc2C=Cc2ccccc21
not listed: CP203 | CP211
inactive: all other assays above

OC(CCN1CCCCC1)(c1ccccc1)C1CCCCC1 (stereo unspecified)
not listed: CP194 | CP265 | CP260
inactive: all other assays above

CCCCOCCOCCOCc1cc2c(cc1CCC)OCO2
not listed: CP266
inactive: all other assays above

OCCN1CCN(CC/C=C2/c3ccccc3Sc3ccc(C(F)(F)F)cc32)CC1
active: CP191 5.01 µM | CP192 9.53 µM | CP194 7.57 µM | CP201 10.7 µM | CP203 9.53 µM | CP211 5.36 µM | CP215 12 µM | CP237 10 µM | CP247 8.91 µM | CP250 12.6 µM | CP252 7.94 µM | CP256 3.98 µM | CP260 12.6 µM | CP262 6.01 µM | CP268 13.5 µM | CP269 4.78 µM

CN(C)C(=O)Oc1cccc([N+](C)(C)C)c1
not listed: CP203 | CP215
inactive: all other assays above

CCCCCCCC/C=C\CCCCCCCC(=O)NCc1ccc(O)c(OC)c1
active: CP191 12.6 µM | CP247 7.08 µM | CP256 11.2 µM | CP265 10 µM
not listed: CP217 | CP238 | CP250 | CP252 | CP237 | CP260
inactive: all other assays above

CCN(CC)CC(=O)Nc1c(C)cccc1C
not listed: CP237
inactive: all other assays above

C#CCN(C)CCCOc1ccc(Cl)cc1Cl
not listed: CP250
inactive: all other assays above

CCN(CC)CCCN(c1ccccc1)C1Cc2ccccc2C1
active: CP191 5.01 µM | CP192 10.7 µM | CP194 7.57 µM | CP201 7.57 µM | CP203 6.75 µM | CP211 12 µM | CP215 8.49 µM | CP217 5.62 µM | CP237 2.82 µM | CP238 11.2 µM | CP247 8.91 µM | CP250 7.94 µM | CP252 10 µM | CP256 4.47 µM | CP260 2.82 µM | CP265 3.98 µM | CP266 8.49 µM | CP268 7.57 µM | CP269 10.7 µM

CC(C)COCC(CN(Cc1ccccc1)c1ccccc1)N1CCCC1 (stereo unspecified)
active: CP215 7.57 µM | CP237 5.01 µM
not listed: CP201 | CP203 | CP268 | CP269 | CP260
inactive: all other assays above

NC1=NCC2c3ccccc3Cc3ccccc3N12 (stereo unspecified)
not listed: CP191 | CP203 | CP215
inactive: all other assays above
